Laboratory results published in the supplement of paper PMC10849652.
Targets with a hit are over-represented here; the source holds about 7,900 in all. About 0.6% of all pairs of compound and target were hits.

Assays:
Experiment in all cases: log2 fold change, soluble protein after heating vs DMSO (PISA); higher = thermal stabilisation; K562 cells, 10 uM, 30 min; active = over 0.2 and 3.5 SD of the protein, either way, in both replicates (recomputed)
[1] = compound: CC1=C(C=C(C=C1)NC(=O)C2=CC(=CC=C2)C(C)(C)C#N)NC3=CC4=C(C=C3)N=CN(C4=O)C
In short: (§1)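 Thermal stability values are relative to control samples and come from duplicates. They are expressed as log2 fold changes. For measurement, K562 cells (2×10^6 cells/mL) received 10 μM compound for 30 min, and aliquots were heated for 3 min over 48°C-58°C, pooled, and extracted at 4°C in PBS with 0.5% NP-40. Soluble protein, the supernatant after 21,000xg for 90 min, was quantified by TMTpro 16plex LC-MS/MS with equalised channel sums.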

[2] = compound: CC1=C(C=C(C=C1)NC(=O)C2=CC(=CC=C2)N(C)C)NC(=O)C3=CC=C(C=C3)O
In short: as §1

[3] = compound: CC1=CC=C(C=C1)SC2=C3C=C(SC3=CN=C2)C(=O)N
In short: as §1

[4] = compound: CC1=NC(=CC=C1)C2=C(N=C(N2)C(C)(C)C)C3=CC4=NC=CN=C4C=C3
In short: as §1

Nexturastat A = compound: CCCCN(Cc1ccc(C(=O)NO)cc1)C(=O)Nc1ccccc1 [Nexturastat A]
In short: as §1

vemurafenib = compound: CCCS(=O)(=O)Nc1ccc(F)c(C(=O)c2c[nH]c3ncc(-c4ccc(Cl)cc4)cc23)c1F [vemurafenib]
In short: as §1

[5] = compound: CCCS(=O)(=O)Nc1ccc(F)c(C(=O)c2c[nH]c3ncc(Cl)cc23)c1F
In short: as §1

[6] = compound: CCCc1cc(C)[nH]c(=O)c1CNC(=O)c1cc(-c2ccnc(N3CCN(C)CC3)c2)cc2c1cnn2C(C)C
In short: as §1

givinostat = compound: CCN(CC)Cc1ccc2cc(COC(=O)Nc3ccc(C(=O)NO)cc3)ccc2c1 [givinostat]
In short: as §1

barasertib = compound: CCN(CCCOc1ccc2c(Nc3cc(CC(=O)Nc4cccc(F)c4)[nH]n3)ncnc2c1)CCOP(=O)(O)O [barasertib]
In short: as §1

[7] = compound: CC[C@@H]1C(=O)N(C)c2cnc(Nc3ccc(C(=O)NC4CCN(C)CC4)cc3OC)nc2N1C1CCCC1
In short: as §1

volasertib = compound: CC[C@@H]1C(=O)N(C)c2cnc(Nc3ccc(C(=O)N[C@H]4CC[C@H](N5CCN(CC6CC6)CC5)CC4)cc3OC)nc2N1C(C)C [volasertib]
In short: as §1

[8] = compound: CC[C@H](C)N1C=C(C2=C(C=C(C=C21)C3=CN=C(C=C3)N4CCNCC4)C(=O)NCC5=C(C=C(NC5=O)C)C)C
In short: as §1

epoxomicin = compound: CC[C@H](C)[C@@H](C(=O)N[C@@H]([C@@H](C)O)C(=O)N[C@@H](CC(C)C)C(=O)[C@]1(CO1)C)NC(=O)[C@H]([C@@H](C)CC)N(C)C(=O)C [epoxomicin]
In short: as §1

[9] = compound: CCn1c(C(=O)N(C2CC2)C2CC2)cc2c3c(ncn3C)c(Nc3cc(C)n(C)n3)nc21
In short: as §1

[10] = compound: CCn1cc(-c2ccnc3[nH]c(-c4cccc(CN(C)C)c4)cc23)c(-c2ccc(NC(=O)N(C)C)cc2)n1
In short: as §1

[11] = compound: CN(C)CC(=O)Nc1ccc2[nH]c(=O)c3ccccc3c2c1
In short: as §1

rosiglitazone = compound: CN(CCOC1=CC=C(C=C1)C[C@H]2C(=O)NC(=O)S2)C3=CC=CC=N3 (racemic) [rosiglitazone]
In short: as §1

[12] = compound: CN1C2=C(C3=C1C(=O)N(N=C3)CC4=CC(=CC=C4)N)SC(=C2)S(=O)C
In short: as §1

[13] = compound: CN1CCC(CNc2ccc3ncc(-c4cccc(OC(F)(F)F)c4)n3n2)CC1
In short: as §1

Measured: log2 fold change

ATP5ME (UniProt P56385)
Sequence of UniProt P56385 (P56385 whole entry, looked up): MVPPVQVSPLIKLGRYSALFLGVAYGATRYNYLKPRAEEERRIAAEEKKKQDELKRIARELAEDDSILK
inactive: [1] 0.036 | [2] -0.037 | [3] 0.031 | [4] 0.011 | Nexturastat A -0.035 | vemurafenib -0.003 | [5] -0.041 | [6] -0.041 | givinostat 0.027 | barasertib 0.007 | [7] 0.004 | volasertib 0.038 | [8] -0.048 | epoxomicin 0.075 | [9] -0.002 | [10] 0.002 | [11] -0.054 | rosiglitazone -0.013 | [12] 0.018 | [13] 0.069

ATP2A3 isoform 2 (UniProt Q93084)
Sequence of UniProt Q93084 (Q93084 whole entry, looked up): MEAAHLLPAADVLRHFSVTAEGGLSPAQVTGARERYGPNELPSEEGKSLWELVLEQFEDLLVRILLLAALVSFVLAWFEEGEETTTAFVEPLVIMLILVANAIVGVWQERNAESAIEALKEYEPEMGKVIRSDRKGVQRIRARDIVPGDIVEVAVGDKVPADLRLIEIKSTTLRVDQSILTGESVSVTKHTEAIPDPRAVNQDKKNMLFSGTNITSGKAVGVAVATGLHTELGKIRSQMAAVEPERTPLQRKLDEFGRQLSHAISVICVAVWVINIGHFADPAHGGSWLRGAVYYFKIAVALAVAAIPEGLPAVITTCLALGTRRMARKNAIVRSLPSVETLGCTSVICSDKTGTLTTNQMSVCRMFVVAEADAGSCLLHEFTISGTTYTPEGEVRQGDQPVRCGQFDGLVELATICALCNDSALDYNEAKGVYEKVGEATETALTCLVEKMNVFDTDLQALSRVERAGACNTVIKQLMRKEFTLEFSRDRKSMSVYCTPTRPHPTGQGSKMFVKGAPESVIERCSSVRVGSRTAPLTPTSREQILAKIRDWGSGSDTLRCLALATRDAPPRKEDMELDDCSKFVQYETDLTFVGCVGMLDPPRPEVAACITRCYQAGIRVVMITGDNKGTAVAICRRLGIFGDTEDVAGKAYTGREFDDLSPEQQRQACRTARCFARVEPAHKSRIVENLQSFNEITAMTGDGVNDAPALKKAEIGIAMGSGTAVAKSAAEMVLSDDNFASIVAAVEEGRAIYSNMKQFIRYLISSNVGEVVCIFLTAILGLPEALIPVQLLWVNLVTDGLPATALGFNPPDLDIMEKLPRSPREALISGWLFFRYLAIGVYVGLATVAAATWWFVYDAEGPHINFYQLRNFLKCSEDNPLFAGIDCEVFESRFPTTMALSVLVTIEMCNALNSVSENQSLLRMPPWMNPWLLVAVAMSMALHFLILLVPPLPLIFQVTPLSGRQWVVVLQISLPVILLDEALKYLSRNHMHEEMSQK
inactive: [1] -0.024 | [2] -0.001 | [3] -0.013 | [4] 0.004 | Nexturastat A 0 | vemurafenib -0.004 | [5] 0.032 | [6] 0.042 | givinostat -0.01 | barasertib 0.011 | [7] -0.142 | volasertib -0.208 | [8] 0.046 | epoxomicin 0.06 | [9] 0.014 | [10] -0.047 | [11] -0.028 | rosiglitazone 0.009 | [12] -0.016 | [13] 0.028

ATP13A2 (UniProt Q9NQ11)
inactive: [1] 0.017 | [2] 0.009 | [3] 0.035 | [4] 0.055 | Nexturastat A 0.001 | vemurafenib 0.085 | [5] -0.037 | [6] 0.014 | givinostat -0.044 | barasertib -0.052 | [7] -0.141 | volasertib -0.103 | [8] -0.074 | epoxomicin 0.003 | [9] 0.012 | [10] -0.031 | [11] -0.002 | rosiglitazone 0.066 | [12] 0.058
active: [13] -0.509

BRIX1 (UniProt Q8TDN6)
Sequence of UniProt Q8TDN6 (Q8TDN6 whole entry, looked up): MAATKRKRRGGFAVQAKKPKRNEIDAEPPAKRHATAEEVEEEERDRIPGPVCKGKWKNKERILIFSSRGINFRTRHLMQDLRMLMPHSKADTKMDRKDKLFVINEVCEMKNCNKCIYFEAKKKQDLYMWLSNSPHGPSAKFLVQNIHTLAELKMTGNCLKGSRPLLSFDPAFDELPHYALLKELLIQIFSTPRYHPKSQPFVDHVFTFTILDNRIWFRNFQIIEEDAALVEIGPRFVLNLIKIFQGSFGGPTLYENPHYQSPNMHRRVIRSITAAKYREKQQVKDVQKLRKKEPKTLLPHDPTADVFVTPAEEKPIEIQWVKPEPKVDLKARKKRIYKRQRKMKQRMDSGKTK
inactive: [1] 0.038 | [2] -0.061 | [3] -0.09 | [4] -0.134 | Nexturastat A 0.37 | vemurafenib -0.11 | [5] 0.008 | [6] 0.159 | givinostat 0.15 | barasertib -0.197 | [7] 0.166 | volasertib 0.317 | [8] 0.048 | epoxomicin -0.343 | [9] -0.041 | [10] 0.31 | [11] -0.143 | rosiglitazone -0.266 | [12] 0.36 | [13] 0.481

BECN1 (UniProt Q14457)
inactive: [1] -0.04 | [2] 0.029 | [3] 0 | [4] 0.04 | Nexturastat A 0.015 | vemurafenib 0.055 | [5] -0.01 | [6] -0.024 | givinostat -0.018 | barasertib -0.012 | [7] 0.069 | volasertib -0.003 | [8] 0.029 | epoxomicin 0.07 | [9] 0.053 | [10] -0.107 | [11] -0.003 | rosiglitazone 0.013 | [12] 0.024 | [13] 0.009

AP2M1 (UniProt Q96CW1)
inactive: [1] 0.022 | [2] -0.019 | [3] -0.023 | [4] 0.002 | Nexturastat A 0.073 | vemurafenib -0.006 | [5] 0.014 | [6] -0.049 | givinostat 0.031 | barasertib -0.074 | [7] 0.072 | volasertib -0.041 | [8] 0 | epoxomicin 0.002 | [9] 0.013 | [10] -0.006 | [11] -0.046 | rosiglitazone -0.018 | [12] 0.023 | [13] 0.006

AARSD1 isoform 3 (UniProt Q9BTE6)
Sequence of UniProt Q9BTE6 (Q9BTE6 whole entry, looked up): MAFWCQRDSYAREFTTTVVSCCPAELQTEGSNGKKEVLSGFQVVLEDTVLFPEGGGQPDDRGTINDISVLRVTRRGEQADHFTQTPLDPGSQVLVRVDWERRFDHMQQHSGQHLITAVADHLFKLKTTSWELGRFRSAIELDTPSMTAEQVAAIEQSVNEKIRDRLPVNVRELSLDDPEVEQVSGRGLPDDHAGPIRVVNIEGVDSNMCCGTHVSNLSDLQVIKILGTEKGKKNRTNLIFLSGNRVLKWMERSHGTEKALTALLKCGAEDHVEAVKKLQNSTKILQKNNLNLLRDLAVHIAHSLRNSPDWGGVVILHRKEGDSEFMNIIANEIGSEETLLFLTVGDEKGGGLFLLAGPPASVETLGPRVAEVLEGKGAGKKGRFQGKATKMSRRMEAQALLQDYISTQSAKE
inactive: [1] 0.016 | [2] -0.04 | [3] -0.003 | [4] 0.034 | Nexturastat A -0.077 | vemurafenib 0.003 | [5] 0.122 | [6] 0.03 | barasertib 0.032 | [7] -0.081 | [8] 0.019 | epoxomicin 0.083 | [9] 0.009 | [10] -0.01 | [11] 0.037 | rosiglitazone 0.05 | [12] 0.02 | [13] 0.021
active: givinostat -0.273 | volasertib -0.27

BRAP (UniProt Q7Z569)
inactive: [1] 0.057 | [2] 0.075 | [3] 0.023 | [4] 0.029 | Nexturastat A -0.031 | vemurafenib 0.037 | [5] 0.151 | [6] 0.08 | givinostat -0.081 | barasertib 0.08 | [7] -0.092 | volasertib -0.23 | [8] 0.033 | epoxomicin -0.093 | [9] -0.02 | [10] 0.086 | [11] 0.02 | rosiglitazone 0.02 | [12] 0.06 | [13] -0.158

AP2B1 isoform 2 (UniProt P63010)
inactive: [1] 0.016 | [2] 0.018 | [3] 0.021 | [4] 0.018 | Nexturastat A 0.033 | vemurafenib 0.031 | [5] 0.039 | [6] -0.021 | givinostat 0.015 | barasertib -0.013 | [7] 0.065 | volasertib -0.064 | [8] -0.001 | epoxomicin -0.004 | [9] 0.05 | [10] -0.021 | [11] -0.007 | rosiglitazone -0.018 | [12] -0.016 | [13] 0.045

AARS2 (UniProt Q5JTZ9)
Sequence of UniProt Q5JTZ9 (Q5JTZ9 whole entry, looked up): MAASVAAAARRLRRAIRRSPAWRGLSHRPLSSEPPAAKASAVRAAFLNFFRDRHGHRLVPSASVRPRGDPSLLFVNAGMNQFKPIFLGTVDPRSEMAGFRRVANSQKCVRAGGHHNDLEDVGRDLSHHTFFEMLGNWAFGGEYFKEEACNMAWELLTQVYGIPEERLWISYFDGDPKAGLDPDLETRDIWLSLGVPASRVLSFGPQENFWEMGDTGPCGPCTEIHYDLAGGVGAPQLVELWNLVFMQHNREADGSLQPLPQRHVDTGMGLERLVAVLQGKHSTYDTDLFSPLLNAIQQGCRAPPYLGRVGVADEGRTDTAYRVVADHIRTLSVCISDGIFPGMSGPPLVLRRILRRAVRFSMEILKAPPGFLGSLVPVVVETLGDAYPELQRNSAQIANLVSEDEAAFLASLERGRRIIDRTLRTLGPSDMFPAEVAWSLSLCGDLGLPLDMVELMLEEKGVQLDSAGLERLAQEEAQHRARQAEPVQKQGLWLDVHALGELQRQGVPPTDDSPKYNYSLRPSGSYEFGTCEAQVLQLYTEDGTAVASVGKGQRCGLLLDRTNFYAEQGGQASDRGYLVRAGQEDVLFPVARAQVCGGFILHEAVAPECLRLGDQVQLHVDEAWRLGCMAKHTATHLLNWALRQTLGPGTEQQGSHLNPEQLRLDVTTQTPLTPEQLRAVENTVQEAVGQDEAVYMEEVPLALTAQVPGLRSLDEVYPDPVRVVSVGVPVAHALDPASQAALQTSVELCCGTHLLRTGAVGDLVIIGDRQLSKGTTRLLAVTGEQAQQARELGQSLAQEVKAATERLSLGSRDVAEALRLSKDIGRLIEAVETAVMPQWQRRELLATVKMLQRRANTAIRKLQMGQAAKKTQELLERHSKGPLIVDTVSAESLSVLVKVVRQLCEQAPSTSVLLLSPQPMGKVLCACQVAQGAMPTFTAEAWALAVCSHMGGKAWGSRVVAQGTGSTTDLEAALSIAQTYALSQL
inactive: [1] -0.003 | [2] -0.047 | [3] 0.017 | [4] 0.079 | Nexturastat A -0.015 | vemurafenib 0.045 | [5] 0.04 | [6] 0.049 | givinostat 0.05 | barasertib 0.058 | [7] 0.001 | volasertib -0.199 | [8] 0.023 | epoxomicin 0.023 | [9] -0.015 | [10] -0.05 | [11] 0.031 | rosiglitazone 0.054 | [12] -0.062
active: [13] -0.312

ACO2 (UniProt Q99798)
Sequence of UniProt Q99798 (Q99798 whole entry, looked up): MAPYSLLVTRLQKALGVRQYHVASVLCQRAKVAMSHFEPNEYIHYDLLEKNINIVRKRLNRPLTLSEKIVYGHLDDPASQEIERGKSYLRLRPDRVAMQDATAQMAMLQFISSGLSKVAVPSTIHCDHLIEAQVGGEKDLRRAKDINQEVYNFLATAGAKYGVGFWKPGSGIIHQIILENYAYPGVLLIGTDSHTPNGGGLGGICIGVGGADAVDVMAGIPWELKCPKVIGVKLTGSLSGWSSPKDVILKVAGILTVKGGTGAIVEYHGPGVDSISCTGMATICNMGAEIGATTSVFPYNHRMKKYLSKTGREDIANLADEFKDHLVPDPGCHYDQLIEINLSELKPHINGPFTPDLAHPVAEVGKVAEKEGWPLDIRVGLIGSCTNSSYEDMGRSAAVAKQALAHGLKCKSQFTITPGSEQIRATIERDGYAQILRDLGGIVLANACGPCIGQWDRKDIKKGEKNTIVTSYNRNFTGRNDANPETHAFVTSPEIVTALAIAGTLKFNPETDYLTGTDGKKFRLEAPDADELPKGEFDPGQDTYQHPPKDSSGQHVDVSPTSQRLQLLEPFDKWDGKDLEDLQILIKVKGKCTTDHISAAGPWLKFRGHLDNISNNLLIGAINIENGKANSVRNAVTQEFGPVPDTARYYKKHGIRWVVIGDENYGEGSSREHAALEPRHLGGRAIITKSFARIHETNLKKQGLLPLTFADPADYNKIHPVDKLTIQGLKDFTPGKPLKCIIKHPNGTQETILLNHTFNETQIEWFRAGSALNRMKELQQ
active: [13] -0.344
inactive: [1] 0.071 | [2] -0.063 | [3] 0.012 | [4] 0.035 | Nexturastat A -0.073 | vemurafenib 0.055 | [5] 0.027 | [6] -0.003 | givinostat -0.014 | barasertib 0.037 | [7] 0.043 | volasertib 0.037 | [8] 0.022 | epoxomicin 0.046 | [9] -0.011 | [10] -0.115 | [11] 0.055 | rosiglitazone -0.023 | [12] -0.118

AURKA (UniProt O14965)
inactive: [1] -0.008 | [2] -0.041 | [3] -0.011 | [4] -0.036 | Nexturastat A 0.096 | vemurafenib -0.026 | [5] 0.006 | [6] 0.01 | givinostat 0.257 | barasertib 0.114 | [7] 0.017 | volasertib 0.134 | [8] -0.022 | epoxomicin 0.113 | [9] 0.004 | [11] 0 | rosiglitazone -0.015 | [12] 0.029 | [13] 0.14
active: [10] 0.733

ARMC8 (UniProt Q8IUR7)
inactive: [1] 0.017 | [2] 0.039 | [3] -0.049 | [4] 0.006 | Nexturastat A -0.002 | vemurafenib -0.017 | [5] 0.027 | [6] 0.065 | givinostat 0 | barasertib -0.025 | [7] -0.055 | volasertib -0.14 | [8] 0.053 | epoxomicin -0.008 | [9] -0.005 | [10] 0.003 | [11] -0.007 | rosiglitazone -0.029 | [12] 0.053 | [13] 0.043

ALKBH5 (UniProt Q6P6C2)
Sequence of UniProt Q6P6C2 (Q6P6C2 whole entry, looked up): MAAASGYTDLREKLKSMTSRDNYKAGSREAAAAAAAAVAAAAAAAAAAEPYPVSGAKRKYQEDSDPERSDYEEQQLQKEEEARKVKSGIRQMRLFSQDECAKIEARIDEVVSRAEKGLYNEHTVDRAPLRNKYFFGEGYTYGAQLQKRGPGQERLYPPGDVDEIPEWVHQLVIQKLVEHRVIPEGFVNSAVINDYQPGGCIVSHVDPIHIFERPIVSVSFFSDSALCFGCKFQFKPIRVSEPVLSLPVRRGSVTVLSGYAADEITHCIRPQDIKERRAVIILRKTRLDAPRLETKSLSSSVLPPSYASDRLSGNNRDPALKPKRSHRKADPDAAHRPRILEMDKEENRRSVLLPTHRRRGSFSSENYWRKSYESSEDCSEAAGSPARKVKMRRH
inactive: [1] -0.12 | [2] -0.017 | [3] -0.046 | [4] -0.031 | Nexturastat A -0.068 | vemurafenib -0.071 | [5] -0.09 | [6] 0.162 | givinostat 0.092 | barasertib -0.023 | [7] 0.08 | volasertib 0.109 | [8] 0.01 | epoxomicin -0.033 | [9] -0.112 | [10] -0.058 | [11] -0.058 | rosiglitazone -0.015 | [12] -0.011 | [13] 0.041

ANAPC2 (UniProt Q9UJX6)
Sequence of UniProt Q9UJX6 (Q9UJX6 whole entry, looked up): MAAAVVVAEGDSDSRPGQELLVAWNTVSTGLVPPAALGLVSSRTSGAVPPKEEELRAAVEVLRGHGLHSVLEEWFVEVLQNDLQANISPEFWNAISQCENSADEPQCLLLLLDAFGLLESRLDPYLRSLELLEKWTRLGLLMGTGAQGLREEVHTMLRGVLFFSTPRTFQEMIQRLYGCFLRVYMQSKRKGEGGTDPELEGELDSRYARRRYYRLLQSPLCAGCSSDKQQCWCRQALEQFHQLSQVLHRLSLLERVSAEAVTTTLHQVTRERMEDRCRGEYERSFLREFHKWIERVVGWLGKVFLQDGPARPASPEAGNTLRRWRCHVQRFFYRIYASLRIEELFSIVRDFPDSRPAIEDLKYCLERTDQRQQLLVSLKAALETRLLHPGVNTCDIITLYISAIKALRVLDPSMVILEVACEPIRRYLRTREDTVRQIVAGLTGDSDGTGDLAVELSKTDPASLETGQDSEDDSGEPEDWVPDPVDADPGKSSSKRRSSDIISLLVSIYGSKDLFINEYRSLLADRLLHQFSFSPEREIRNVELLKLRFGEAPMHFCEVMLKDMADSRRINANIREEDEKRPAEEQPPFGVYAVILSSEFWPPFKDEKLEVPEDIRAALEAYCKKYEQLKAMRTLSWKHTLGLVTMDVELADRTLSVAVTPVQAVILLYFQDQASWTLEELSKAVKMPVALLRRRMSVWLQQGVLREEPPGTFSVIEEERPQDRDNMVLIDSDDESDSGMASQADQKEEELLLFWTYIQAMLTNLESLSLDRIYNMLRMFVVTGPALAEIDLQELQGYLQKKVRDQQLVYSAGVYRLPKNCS
active: volasertib -0.338
inactive: [1] 0.031 | [2] -0.015 | [3] -0.001 | [4] 0.069 | Nexturastat A -0.045 | vemurafenib 0.027 | [5] 0.047 | [6] -0.049 | givinostat 0.042 | barasertib 0.022 | [7] -0.071 | [8] 0.023 | epoxomicin -0.031 | [9] -0.027 | [10] -0.018 | [11] 0.004 | rosiglitazone 0.191 | [12] 0.03 | [13] -0.001

ATAD3A isoform 2 (UniProt Q9NVI7)
inactive: [1] -0.04 | [2] 0.005 | [3] 0.007 | [4] 0.017 | Nexturastat A 0.207 | vemurafenib 0.033 | [5] 0.052 | [6] 0 | givinostat 0.045 | barasertib 0.009 | [7] -0.145 | volasertib -0.202 | [8] 0.038 | epoxomicin 0.05 | [9] -0.055 | [10] 0.033 | [11] 0.018 | rosiglitazone 0.007 | [12] 0.177
active: [13] -0.319
